Results taken from PubChem BioAssay (NCATS).
Inconclusive results are not listed. The source made the active and inactive calls. Calls come from the whole dose curve; as a rule, active = well fitted cell-killing curve with a large enough effect; inconclusive = small, poorly fitted or top-dose-only effect, or effect the other way; inactive = no such curve, though single readings can be large or run the other way.

Assay: Quantitative High-Throughput drug screen in 47 multiple myeloma cell lines against the NCATS MIPE library collection: MMM1_PLB cell viability assay (AID 1918976); note: nearly all actives have a fitted effect of over 35% in size
Settings: MMM1 myeloma cells viability, CellTiter-Glo, 48 h; series mostly up to 45.8 µM; viability (% of control): at the top concentration
From the text: PI: Beverly A. Mock Ph.D.
Laboratory of Cancer Biology and Genetics,
Center for Cancer Research, National Cancer Institute,
National Institute of Health, Bethesda, Maryland
Drug resistance and disease progression are common in multiple myeloma (MM) patients, underscoring the need for new therapeutic combinations. […] We hypothesized that effective combinations would reduce MYC expression and enhance p16 activity. […] These preclinical data identify potentially useful drug combinations for evaluation in drug-resistant MM and reveal potential mechanisms of combined drug sensitivity.
Described herein is the primary MIPE qHTS used to cherrypick compounds. Validated compounds were then further tested for potential synergistic activiy.
[1] Peat TJ, Gaikwad SM, Dubois W, Gyabaah-Kessie N, Zhang S, Gorjifard S, Phyo Z, Andres M, Hughitt VK, Simpson RM, Miller MA, Girvin AT, Taylor A, Williams D, D'Antonio N, Zhang Y, Rajagopalan A, Flietner E, Wilson K, Zhang X, Shinn P, Klumpp-Thomas C, McKnight C, Itkin Z, Chen L, Kazandijian D, Zhang J, Michalowski AM, Simmons JK, Keats J, Thomas CJ, Mock BA. Drug combinations identified by high-throughput screening promote cell cycle transition and upregulate Smad pathways in myeloma. Cancer Lett. 2023 Aug 1;568:216284. doi: 10.1016/j.canlet.2023.216284. Epub 2023 Jun 24. PMID: 37356470; PMCID: PMC10408729.
SEQUENCE No. (e.g., 1, 2, 3, etc.); […] (e.g., Cells, Incubation, Reagent, etc.); VALUE and DESCRIPTION.
1; Cells; 5 uL; white, solid bottom 1536-well Greiner assay plate.
2; Compounds; 23 nL; Kalypsis pin tool (Wako USA) equipped with a 1536-well pin head to transfer to the assay plates.
3; Incubation; 48 hours; 37C incubation.
4; Reagent;5uL; CellTiter Glo (Promega).
5; Detector; 425V; Luminescence; Viewlux PerkinElmer.
NOTES (numbers refer to Sequence numbers above)
1. The cell-based screening methods employed in this study were like those previously published. Briefly, the corresponding myeloma cell lines were screened in 1,536-well plates with 500 cells, 5-uL per well for inhibition of cell viability (assessed by measuring ATP levels with CellTiterGlo).
2. NCATS MIPE 4.0 library of approved and investigational drugs were added using the Kalypsis pin tool. Wells treated with DMSO only for 100% viability and media only for 0% viability were used as controls.
3. The assay plates were covered and incubated for 48 hours in a 37C, 5% CO2 incubator with controlled humidity.
4. After 48 hours, CellTilter-GloTM luminescent substrate mix (Promega) reagent was added to the assay plate and plates we incubated for 5 min at room temperature.
5. Signal was measured as median relative luminescence units on a ViewLux (PerkinElmer) multiplate reader.
[1] Heske CM, Davis MI, Baumgart JT, Wilson K, Gormally MV, Chen L, Zhang X, Ceribelli M, Duveau DY, Guha R, Ferrer M, Arnaldez FI, Ji J, Tran HL, Zhang Y, Mendoza A, Helman LJ, Thomas CJ. Matrix Screen Identifies Synergistic Combination of PARP Inhibitors and Nicotinamide Phosphoribosyltransferase (NAMPT) Inhibitors in Ewing Sarcoma. Clin Cancer Res. 2017 Dec 1;23(23):7301-7311. doi: 10.1158/1078-0432.CCR-17-1121. Epub 2017 Sep 12. PMID: 28899971; PMCID: PMC6636827.
Potency is the fitted concentration of half-maximal effect.

| Structure (SMILES) | Potency | viability (% of control) |
| --- | --- | --- |
| CCN(CC)C(=S)SSC(=S)N(CC)CC | 0.0187 µM (active) |  |
| CN1C(C(=O)Nc2ccccn2)=C(O)c2sccc2S1(=O)=O | 2.35 µM (active) |  |
| O=c1cc(N2CCOCC2)oc2c(-c3ccccc3)cccc12 | 18.7 µM (active) |  |
| CCCCc1ccc2nc(NC(=O)OC)[nH]c2c1 | 3.32 µM (active) |  |
| O=Nc1c(-c2c(O)[nH]c3cc(Br)ccc23)[nH]c2ccccc12 | 20.9 µM (active) |  |
| COc1c(O)cc2c(c1O)[C@@H]1O[C@H](CO)[C@@H](O)[C@H](O)[C@H]1OC2=O | 2.35 µM (active) |  |
| CC(C)[C@H](N)C(=O)OCCOCn1cnc2c(=O)[nH]c(N)nc21 |  | 129% (inactive) |
| Nc1cccc2c1CN(C1CCC(=O)NC1=O)C2=O (stereo not given) | 0.429 µM (active) |  |
| Cc1cccc(-c2[nH]ncc2-c2ccc3ncccc3n2)n1 |  | 143% (inactive) |
| Cc1cc(C2CCCCC2)n(O)c(=O)c1 | 14.8 µM (active) |  |
| COC1=C(OC)C(=O)C(CCCCCCCCCCO)=C(C)C1=O | 20.9 µM (active) |  |
| Cc1cc(=O)c2c(O)c3c(O)cc(=O)c4c3c3c(cc(O)c1c23)C(C)(C)C=4O | 0.372 µM (active) |  |
| O=C(O)c1cccc(-c2noc(-c3ccccc3F)n2)c1 | 2.35 µM (active) |  |
| Cc1nc(-c2ccc(OCC(C)C)c(C#N)c2)sc1C(=O)O | 6.62 µM (active) |  |
| Cc1cccc(C)c1OCC(=O)N[C@@H](Cc1ccccc1)[C@@H](O)C[C@H](Cc1ccccc1)NC(=O)[C@H](C(C)C)N1CCCNC1=O | 16.6 µM (active) |  |
| NCCCCNCCCN | 10.5 µM (active) |  |
| COc1cc(Nc2c(C#N)cnc3cc(OCCCN4CCN(C)CC4)c(OC)cc23)c(Cl)cc1Cl | 20.9 µM (active) |  |
| CCOC(=O)C1=C(O)C(=O)N(Cc2ccccc2)C1 | 1.66 µM (active) |  |
| COc1c2occc2cc2ccc(=O)oc12 | 1.32 µM (active) |  |
| Cc1cccc(CN2CCN(C(c3ccccc3)c3ccc(Cl)cc3)CC2)c1 (stereo not given) | 20.9 µM (active) |  |

| Structure (SMILES) | Potency | viability (% of control) |
| --- | --- | --- |
| O=C(c1ccccc1)c1ccc2n1CCC2C(=O)O (stereo not given) | 0.743 µM (active) |  |
| CC(=O)O[C@H]1C(=O)[C@@]2(C)C([C@H](OC(=O)c3ccccc3)[C@]3(O)C[C@H](OC(=O)[C@H](O)[C@@H](NC(=O)c4ccccc4)c4ccccc4)C(C)=C1C3(C)C)[C@]1(OC(C)=O)CO[C@@H]1C[C@@H]2O (stereo not given in full) | 14.8 µM (active) |  |
| CS(=O)(=O)OCCCCOS(C)(=O)=O | 16.6 µM (active) |  |
| Cc1cc(Cl)ccc1OCCCC(=O)NO | 2.64 µM (active) |  |
| O=C(NC(Cc1cc(=O)[nH]c2ccccc12)C(=O)O)c1ccc(Cl)cc1 (stereo not given) | 9.35 µM (active) |  |
| CC(=O)N1CCN(c2ccc(OC[C@H]3CO[C@](Cn4ccnc4)(c4ccc(Cl)cc4Cl)O3)cc2)CC1 | 23.5 µM (active) |  |
| O=c1oc2cc(O)ccc2s1 | 16.6 µM (active) |  |
| CC(C)C[C@H](NC(=O)[C@H](Cc1ccccc1)NC(=O)c1cnccn1)B(O)O | 0.469 µM (active) |  |
| Cc1c(C(=O)NN2CCCCC2)nn(-c2ccc(Cl)cc2Cl)c1-c1ccc(Cl)cc1 | 20.9 µM (active) |  |
| O=c1c(O)c(-c2cc(O)c(O)c(O)c2)oc2cc(O)cc(O)c12 | 18.7 µM (active) |  |
| O=C1CCc2ccc(OCCCCN3CCN(c4cccc(Cl)c4Cl)CC3)cc2N1 | 20.9 µM (active) |  |
| CCCCCCCCOc1ccccc1C(=O)Nc1ccc(C(=O)OCC[N+](C)(CC)CC)cc1 | 16.6 µM (active) |  |
| Oc1ccc2ccccc2c1SSc1c(O)ccc2ccccc12 | 20.9 µM (active) |  |
| O=C(NCCO[N+](=O)[O-])c1cccnc1 |  | 113% (inactive) |
| CC[C@]1(O)C[C@H]2CN(CCc3c([nH]c4ccccc34)[C@@](C(=O)OC)(c3cc4c(cc3OC)N(C=O)[C@H]3[C@@](O)(C(=O)OC)[C@H](OC(C)=O)[C@]5(CC)C=CCN6CC[C@]43[C@@H]65)C2)C1 | 1.05 µM (active) |  |
| O=C(CCc1ccc(O)cc1)c1c(O)cc(O)cc1O | 0.132 µM (active) |  |
| NNc1nncc2ccccc12 | 20.9 µM (active) |  |
| Oc1ccc(OCc2ccccc2)cc1 | 5.9 µM (active) |  |
| C[C@H](Cc1ccc(O)c(O)c1)[C@@H](C)Cc1ccc(O)c(O)c1 | 6.62 µM (active) |  |
| N=C(N)c1ccc2cc(OC(=O)c3ccc(N=C(N)N)cc3)ccc2c1 | 0.935 µM (active) |  |
